# Data published in PubChem BioAssay (NCI).
# Compounds without any hit were thinned out: in the full panel of roughly 83,000, 20% have a hit.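 Values shown are percent growth following 48 h exposure of cells in 96-well plates to a single concentration of compound; below 10 was considered active.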 Unmarked numbers belong to inactive results. The source made the active and inactive calls.
# Tests used:
# Assay in all cases: NCI-60 one-dose screen, 48 h (100 = growth as untreated, 0 = no growth, -100 = all killed)
# Conditions in all cases: 10 µM unless noted
# T-47D breast = system: T-47D breast
# BT-549 breast = system: BT-549 breast
# MDA-MB-435 melanoma = system: MDA-MB-435 melanoma
# SW-620 colon = system: SW-620 colon
# MCF7 breast = system: MCF7 breast
# HCT-116 colon = system: HCT-116 colon
# HCC-2998 colon = system: HCC-2998 colon
# KM12 colon = system: KM12 colon
Structure (SMILES),growth (T-47D breast),growth (BT-549 breast),growth (MDA-MB-435 melanoma),growth (SW-620 colon),growth (MCF7 breast),growth (HCT-116 colon),growth (HCC-2998 colon),growth (KM12 colon)
CCCCCCCC/C=C/CCCCCCCC1=NC(C)(C)CN1c1ccccc1,81.2%,105%,50.3%,82%,86.3%,62.8%,103%,105%
O=C(/C=C/c1ccccc1Br)c1cccc(OCCCCOc2cccc(C(=O)/C=C/c3ccccc3Br)c2)c1,75.4%,104%,97%,99%,28.1%,16.4%,109%,101%
COc1cccc(-c2cc(-c3cccs3)c(C#N)c(=O)[nH]2)c1,93.3%,113%,103%,105%,94.2%,101%,125%,101%
NS(=O)(=O)c1ccc(CCn2c(SCC(=O)N/N=C/c3cc4ccccc4[nH]3)nc3ccccc3c2=O)cc1,45.2%,74.3%,45.9%,71.9%,37.7%,29.6%,88%,50%
COc1cc(C2CC(=O)Nc3c2cnn3C)cc(OC)c1OC (stereo unspecified),96.1%,99.4%,105%,108%,97.1%,100%,108%,105%
Nc1ccc(C2=NNC(=O)Cc3cc4c(cc32)OCCO4)cc1Cl,44.2%,48.5%,-19.2% (active),18.7%,18.8%,20.1%,61.9%,16%
COC1(OC)C2(Cl)CCC1(Cl)C(Cl)=C2Cl,98.3%,117%,99.9%,120%,98%,105%,103%,106%
O=C(Nc1ccc(Br)cc1)Nc1cccc(Br)c1,-10.5% (active),58.2%,47.4%,29%,13.3%,27.5%,27.6%,13.2%
Cc1ccncc1NC=O,102%,132%,105%,99.2%,95.9%,108%,113%,103%
CC(C)(C)c1cc(C[P+](c2ccccc2)(c2ccccc2)c2ccccc2)cc(C(C)(C)C)c1O,-4.23% (active),-0.875% (active),-38% (active),10.6%,3.43% (active),5.83% (active),14.6%,-38.6% (active)
COc1ccc2[nH]cc(C3(c4c[nH]c5ccc(OC)cc45)C(=O)Nc4ccc(Cl)cc43)c2c1,76.4%,93.7%,23.3%,30%,61.7%,64.3%,58%,14.8%
CCN(C(=O)CCl)C(C)(C)C(SSSC(c1ccc(Cl)cc1)C(C)(C)N(CC)C(=O)CCl)c1ccc(Cl)cc1 (stereo unspecified),87.1%,85.8%,36.4%,72.6%,57.1%,48%,85.6%,85.6%
Clc1ccc(-c2cnc3nonc3n2)s1,58.4%,93.8%,-10.6% (active),82.6%,38.7%,67%,109%,77.1%
O=C(Nc1cccc(Cl)c1)Nc1ccccc1Cl,81.5%,99.2%,92.2%,89.5%,77.8%,90%,99.8%,89.9%
CC(CN1CCN(CC(C)Nc2ccnc3cc(Cl)ccc23)CC1)Nc1ccnc2cc(Cl)ccc12 (stereo unspecified),-21.3% (active),10.8%,-45.4% (active),5.03% (active),10.6%,-83.2% (active),-5.03% (active),19.8%
CCN(CCC#N)c1ccccc1,101%,110%,109%,101%,105%,105%,109%,114%
Nc1c(Br)cc2c(c1Br)Cc1cc(Cl)ccc1-2,66%,128%,102%,98.2%,80.6%,97.1%,102%,98.7%
CCSc1cnnc2ccccc12,107%,116%,105%,113%,108%,106%,101%,113%
CC(C)(C)c1ccc(C(=O)Nc2sc3cc(O)ccc3c2C(N)=O)cc1,61.5%,85.4%,83.9%,53.6%,44%,74%,88.2%,34.6%

Structure (SMILES),growth (T-47D breast),growth (BT-549 breast),growth (MDA-MB-435 melanoma),growth (SW-620 colon),growth (MCF7 breast),growth (HCT-116 colon),growth (HCC-2998 colon),growth (KM12 colon)
CC1=CC(=O)OC1C/C=C(\C)CCC1[C@@]2(C)CCC[C@@](C)(C(=O)O)C2CC[C@@]1(C)O (stereo partly specified),87.3%,67.3%,16.7%,32.4%,28.8%,27.9%,44%,26.4%
COc1ccc2c(c1)OC1=C(C(=O)OC1)C2c1cc(OC)c2c(c1)OCCO2 (stereo unspecified),60.2%,24.6%,-18.1% (active),24.6%,10.3%,4.09% (active),23%,2.33% (active)
O=C(c1ccccc1)C(CCc1ccccn1)CCc1ccccn1,92.3%,106%,108%,107%,106%,94%,96.5%,109%
C#CCNc1nc(NCCNC(=O)CCl)nc(N(C)CCCCc2ccccc2)n1,93%,76.3%,98.7%,97.9%,86%,79.1%,108%,99.1%
CC(C)CCSc1nc(-c2ccc(F)cc2)c(C#N)c(N2CCCCC2)n1,79%,91.4%,100%,95.6%,93.6%,88%,102%,94.5%
C=CCOC(=O)C1=C(C)NC2=C(C(=O)CCC2)C1c1ccc(F)cc1 (stereo unspecified),89.4%,99.4%,101%,94.4%,95.6%,92.3%,104%,93.8%
CCCCCCCCCCCCCC1=NC(C)(C)CN1C(C)C,-22.3% (active),22.8%,-57.3% (active),-67.2% (active),-41.3% (active),-72.6% (active),-90.6% (active),-75.5% (active)
C[N+](C)(C)CC(=O)N/N=C\c1ccco1,97.7%,104%,107%,98.9%,88.6%,101%,110%,96.8%
CCn1c(=O)c(C(=O)NCCCO)c(O)c2ccccc21,106%,150%,106%,106%,95.2%,104%,139%,120%
CCCCCCCC/C=C/CCCCCCCC1=NC(C)(C)CN1C(C)C,-29.2% (active),60.9%,-58.3% (active),-69.8% (active),-60.5% (active),-74.8% (active),-91.8% (active),-77.1% (active)
CC1CCN(CCCCCOc2ccc3oc4ccc(Cl)cc4c(=O)c3c2)CC1,63.4%,76.2%,21.4%,46.7%,59.8%,23.9%,78.4%,62.3%
Cc1cc(O)ccc1Sc1ccccc1[N+](=O)[O-],98.7%,93.2%,57.7%,90.2%,118%,98.1%,97.5%,91.1%
CS(=O)(=O)c1ccc(C(=O)N2N=C(c3ccccc3)CC2c2ccc3c(c2)OCO3)cc1 (stereo unspecified),78.5%,86.3%,113%,100%,84.1%,81.7%,99.3%,93.6%
c1csc(-c2cnc3nonc3n2)c1,45.9%,87.3%,98.6%,99.7%,61.3%,66.6%,112%,91.5%
COc1cc(OC)c(C(=O)/C=C/c2cccc(OC(C)=O)c2)cc1CC=C(C)C,52.3%,81.8%,73.6%,35.5%,44.6%,47.1%,72.9%,68.8%
Cn1cnc([N+](=O)[O-])c1S(=O)(=O)Oc1cccc2ccccc12,-30.9% (active),99.9%,67.9%,7.26% (active),44.8%,17.8%,88.7%,88.9%
COc1ccc(/C=C/C(=O)CCC(=O)O)cc1OC,93.1%,109%,106%,105%,97.1%,104%,125%,103%
CC1(C)CN(CCNc2nccc(-c3c(-c4cccc(O)c4)nc4sccn34)n2)S(=O)(=O)N1,75.6%,80.9%,19.9%,87.6%,70%,28%,93.4%,76.4%
COc1cc(/C=N/NC(=O)Cn2c(-c3ccc(C)o3)nc3ccccc32)ccc1OCc1ccccc1,69.2%,92%,96.9%,89.9%,76.2%,71.9%,103%,85.1%

Structure (SMILES),growth (T-47D breast),growth (BT-549 breast),growth (MDA-MB-435 melanoma),growth (SW-620 colon),growth (MCF7 breast),growth (HCT-116 colon),growth (HCC-2998 colon),growth (KM12 colon)
COc1cccc(NC(=O)OC(C)C)c1,93.8%,103%,92.8%,96.6%,102%,101%,96.7%,103%
O=c1c2cc(Br)cc(Br)c2nc(-c2ccc(Cl)cc2)n1/N=C/c1cccc(F)c1,48.8%,74.4%,78.8%,74.7%,52.5%,18.5%,84%,70.2%
COC(=O)c1ccc2c(c1)nc(-c1ccc(Cl)cc1)n2-c1cc(C(C)(C)C)[nH]n1,76.9%,43.9%,-12.3% (active),49.1%,25.1%,28.5%,68.1%,34.6%
CC(C)(CCc1ccccn1)C(=O)CCCc1ccccn1,95.2%,105%,109%,106%,98.6%,93.9%,107%,106%
CC[C@]1(O)C[C@H]2CN(CCc3c([nH]c4ccccc34)C(C(=O)OC)(c3cc4c(cc3OC)N(C)[C@H]3[C@@](O)(C(=O)OC)[C@H](OC(C)=O)[C@]5(CC)[C@@H]6C[C@@H]6CN6CC[C@]43[C@@H]65)C2)C1 (stereo partly specified),65.6%,-47.2% (active),-12.8% (active),31.6%,4.81% (active),-22.4% (active),2.47% (active),12%
Cc1ccc(Nc2cccc3ccccc23)cc1,65.1%,103%,29.7%,77.7%,38.4%,80.7%,88.1%,59.4%
COc1cccc(/C(C)=N/NC(=O)CSc2nc3ccccc3c(=O)n2CCc2ccc(S(N)(=O)=O)cc2)c1,40%,62.9%,38.4%,30.7%,20.5%,-50.5% (active),69.1%,14%
Nc1c(C(=O)C[C@@H](N)CO)ccc2c1C(=O)CCO2,33.6%,41.9%,68.3%,5.93% (active),22.5%,37.9%,-5.53% (active),20.1%
CC(=O)Cc1ccccn1,108%,97.8%,102%,108%,97.8%,107%,111%,105%
O=C(Nc1ccccc1)c1cc2ccccc2s1,38.1%,95.9%,109%,101%,46.8%,75.8%,48.9%,29.8%
COc1cc(C2C(C#N)=C(N)Oc3cc4c(cc32)OCO4)cc2c1OCO2 (stereo unspecified),53.7%,34.8%,-50.6% (active),29%,16.6%,11%,14.7%,10.9%
OCCN(CCO)c1ccc2ccccc2c1,96.6%,101%,104%,105%,93.3%,89.3%,108%,99.9%
S=C(S)Oc1cccc2cccnc12,107%,98.4%,104%,105%,95.8%,95.9%,113%,109%
COc1ccc(-c2nc3ccccc3n3cccc23)cc1,107%,95.4%,126%,101%,81.9%,92%,110%,99%
COC(=O)c1ccc2c(c1)nc(-c1cc3ccccc3[nH]c1=O)n2-c1cc(C(C)(C)C)[nH]n1,59.3%,54.6%,46.4%,61.8%,58.1%,51.1%,-10.1% (active),44.3%
COc1cc([N+](=O)[O-])cc(OC)c1OC,112%,108%,117%,105%,96.5%,113%,107%,108%
CCOC(=O)C1C(=O)C=C(c2ccccc2)CC1c1sc(N(C)Cc2ccccc2)nc1Cl (stereo unspecified),60.4%,96.1%,96.2%,90.3%,79.9%,80.1%,109%,90.9%
COc1cc2c(c(OC)c1O)C(=O)C(OC)C(c1ccc(O)c(O)c1)O2 (stereo unspecified),50.3%,-14.6% (active),-23.8% (active),22.6%,11%,3.39% (active),20.1%,8.81% (active)
CC(=O)N1N=C(C2C(=O)N(C)C(=O)N(C)C2=O)CC1c1ccccc1C(=O)O (stereo unspecified),95.4%,91.8%,102%,107%,101%,91.3%,113%,114%
